Screening results: PubChem, National Center for Advancing Translational Sciences (NCATS)
ALDH1A1 inh – inhibitors of human aldehyde dehydrogenase 1A1. Potency, µM (titrated, usually from 75.3 µM), most hits filed as inhibitors. P00352. 220,000 compounds, 7.3% hits. Purified ALDH1A1, NADH fluorescence, propionaldehyde substrate
Target sequence (P00352 whole entry, looked up): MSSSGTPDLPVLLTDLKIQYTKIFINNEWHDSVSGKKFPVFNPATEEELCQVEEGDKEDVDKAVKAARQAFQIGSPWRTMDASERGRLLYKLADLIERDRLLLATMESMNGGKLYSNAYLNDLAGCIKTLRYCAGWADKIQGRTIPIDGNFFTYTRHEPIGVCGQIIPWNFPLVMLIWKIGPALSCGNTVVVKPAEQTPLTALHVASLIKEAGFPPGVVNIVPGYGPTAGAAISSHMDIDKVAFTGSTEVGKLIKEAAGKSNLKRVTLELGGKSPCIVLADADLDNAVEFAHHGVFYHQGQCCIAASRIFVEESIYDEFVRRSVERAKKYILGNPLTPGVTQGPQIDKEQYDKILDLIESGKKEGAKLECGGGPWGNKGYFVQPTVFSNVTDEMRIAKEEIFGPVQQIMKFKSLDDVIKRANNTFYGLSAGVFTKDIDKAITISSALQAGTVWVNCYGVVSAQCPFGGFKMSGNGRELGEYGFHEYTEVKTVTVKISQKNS
PNC assembly inh – blocks assembly of the perinucleolar compartment | PC3M PTB-GFP, PNC prevalence imaging, 16 h; stronger effect = lower value | activity change (PNC), negative = inhibition, % at 10 µM | 140,000 compounds, 3.1% hits | AID 2417;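 active = readout at or below -70, meaning at least 70% loss of cells showing the perinucleolar compartment, a nuclear body marking cancer cells; inconclusive = readout between -30 and a set limit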
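PC3M cells stably expressing PTB-GFP, 750–1000 cells/well, treated 16 h at 37 °C with compound (23 nl of library stock), in duplicate. After paraformaldehyde fixation and Hoechst stain, imaged at 20x; PNC prevalence scored by image analysis.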
IMPase cell inh – cell-permeable inhibitors of inositol monophosphatase (IMPase). 120,000 tested, under 10 active. inhibition (IP1 accumulation), % at 46.1 µM. CHO-M1 cells, IP1 accumulation, HTRF TR-FRET ratio. P97697; active = well fitted curve in the direction sought with a large enough effect in the signal ratio, not every such curve was filed as active; inconclusive = small, poorly fitted or top-dose-only effect, or a change in a side signal; inactive = no such curve, though single readings can be large or run the other way; the % refers to the signal ratio;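 note: cells stimulated with carbachol in lithium chloride buffer; higher means more IMPase inhibition seen as more IP1 and lower FRET ratio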
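CHO-M1 cells (CHO stably expressing M1 receptor), compound up to 46 uM final, stimulated with carbachol (50 uM as added) in buffer with 50mM LiCl, pH 7.4, 30 min at 37C. Cytosolic IP1 read by TR-FRET; AC50 from Hill fits.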
IMPase Li inh – IMPase inhibition in cells with lithium potentiation. CHO-M1 cells, IP1 TR-FRET (IP-One), carbachol + lithium. Potency, µM (titrated, usually from 59.4 µM), actives largely listed as inhibitors. 210,000 compounds, 0.35% hits. AID 1457; active = well fitted inhibition curve with a large enough effect; inconclusive = small, poorly fitted or top-dose-only effect; inactive = no such curve, though single readings can be large or run the other way;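 note: IP1 builds up when IMPase is blocked and the TR-FRET signal falls; nearly all actives have a fitted effect of over 50% in size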
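Concentration–response in CHO-M1 cells, lithium-potentiated; 30 min at 37C. IP1 detected by competitive TR-FRET after 10 min lysis at RT. Hill-fitted AC50.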
HPGD block – blocks human HPGD enzyme activity; P15428; purified HPGD, NADH fluorescence kinetic, PGE2 substrate; Potency, µM, hits mostly inhibitors; 150,000 compounds, 4.3% hits; AID 894
Target sequence (P15428 whole entry, looked up): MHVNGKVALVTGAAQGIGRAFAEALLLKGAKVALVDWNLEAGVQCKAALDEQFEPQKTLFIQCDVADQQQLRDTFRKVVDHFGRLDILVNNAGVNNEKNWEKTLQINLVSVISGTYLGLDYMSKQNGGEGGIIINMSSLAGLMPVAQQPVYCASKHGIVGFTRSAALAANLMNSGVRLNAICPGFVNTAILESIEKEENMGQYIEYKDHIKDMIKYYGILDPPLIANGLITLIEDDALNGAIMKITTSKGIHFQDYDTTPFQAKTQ
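20 nM HPGD preincubated 15 min at room temperature with compound in 50 mM Tris-HCl pH 8, 0.01% Tween 20. Started with 1 mM NAD+ and 30 uM prostaglandin E2; NADH fluorescence (360/450 nm) read 5 times over 30-s intervals, last minus first.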
Hits are given with their value; – = inactive; ? = inconclusive; · = not tested or not shown; [ ] = remark or other dose. An excerpt weighted towards active compounds, which were near 11% of everything screened. Unless noted, calls come from the whole dose curve; as a rule, active = well fitted inhibition curve with a large enough effect (not every such curve was filed as active); inconclusive = small, poorly fitted or top-dose-only effect, or another doubt; inactive = no such curve, though single readings can be large or run the other way.

SMILES	ALDH1A1 inh	PNC assembly inh	IMPase cell inh	IMPase Li inh	HPGD block
Cc1onc(-c2ccccc2Cl)c1C(=O)NC(=S)NCCc1ccccc1	–	–	·	–	–
O=C1c2cccc(OCc3ccc(F)cc3)c2CCN1Cc1ccccc1	–	-82	–	–	–
CCOC(=O)c1cc(-c2csc(Nc3c(C)cc(C)cc3C)n2)on1	14µM	·	·	·	·
CC1CN(c2nc3ccccn3c(=O)c2/C=C(\C#N)S(=O)(=O)c2ccccc2)CC(C)O1 (configuration not stated)	13µM	–	–	–	18µM
CSc1cccc(NC(=O)c2nnn(Cc3ccccc3)c2N)c1	–	–	–	–	–
COC(=O)C1(Cc2ccccc2)C=C2C(=C(C(C)C)C(=O)C2C)CN1 (configuration not stated)	?	·	·	–	?
CCc1n[nH]c2c1/C(=N\O)CC(c1ccccc1)C2 (configuration not stated)	–	–	–	–	4µM
COc1ccc(-c2nc3nc(N)nn3cc2C)cc1F	?	·	·	–	·
O=C(/C=C\c1ccco1)Nc1cc([N+](=O)[O-])ccc1F	?	-134	·	–	–
O=C(CN1CCN(C(=O)c2ccco2)CC1)Nc1cc(Cl)ccc1Cl	–	–	–	–	–
CC(C)OCC1CC(CC(=O)NC(=S)Nc2cccc([N+](=O)[O-])c2)C(=O)O1 (configuration not stated)	–	-100	–	–	–
O=C(O)c1cc(S(=O)(=O)Nc2ccc(O)cc2)ccc1Cl	–	·	·	·	–
Cc1ccc(C)c(N2CCN(C(=O)c3ccc(NS(=O)(=O)c4c(C)noc4C)cc3)CC2)c1	–	–	–	–	–
COc1ccc(NC(=O)Nc2ccc3c(c2)CCC3)cc1OC	–	·	·	–	·
CC(C)OC(=O)Nc1ccc(Oc2c(F)c(F)c(F)c(F)c2F)cc1	–	–	–	–	–
O=C(N(c1ccccc1)c1ccccc1)N(c1ccccc1)c1ccccc1	–	·	·	·	·
COc1ccc(OCc2nnc(SCc3ccc(C(=O)O)cc3)o2)cc1	–	·	·	–	·
CC(C)c1nc2sc3c(=O)[nH]cnc3c2c2c1CCC2	?	-84	·	–	?
O=C(CN1C(=O)c2ccccc2C1=O)Nc1nc(-c2cccc([N+](=O)[O-])c2)cs1	–	–	–	–	–
O=c1[nH]c(/C(=N\O)c2ccccc2)no1	23.8µM	?	–	–	?
CCCS(=O)(=O)c1c(S(=O)(=O)CCC)c2c3ccccc3ccn2c1C(N)=O	–	–	–	–	–
COc1cc(CNn2cn[nH]c2=S)cc(Cl)c1OCc1ccc(F)cc1	?	–	–	–	?
CC1CCCCN1S(=O)(=O)c1ccc(S(=O)(=O)N2CCN(c3ccc(F)cc3)CC2)cc1 (configuration not stated)	–	-114	–	–	–
CCCN(CCC)S(=O)(=O)c1ccc2c(c1)CCCN2C(C)=O	5µM	–	–	–	–
CCCc1nnc(NC(=O)Cn2c(=O)oc3ccccc32)s1	10µM	–	–	–	28µM
SMILES	ALDH1A1 inh	PNC assembly inh	IMPase cell inh	IMPase Li inh	HPGD block
Cc1cccc(CN2CCc3c(OCC(=O)N4CCCc5ccccc54)cccc3C2=O)c1	16µM	–	–	–	–
COc1ccc2c(c1)nc(SCC(=O)c1ccc(Br)s1)n2C	28µM	–	–	–	?
O=C(C1=C[C@@H](C2CCCCC2)C[C@@H](OCCCCO)O1)N1CCN(Cc2ccccc2)CC1	16µM	·	·	–	·
Cc1cccc(OCc2nnc(SCC(=O)Nc3ccc(C)cc3C)o2)c1	·	·	–	·	·
O=c1[nH]c2[nH]c(=S)[nH]c(=S)c2[nH]1	?	·	·	–	3.5µM
CCCCNc1nc(=S)n(-c2ccccc2)c(C)c1C(C)=O	–	·	·	–	·
CC(=O)c1sc(N/N=C\c2ccccc2O)nc1C	–	·	·	–	·
COC(=O)C1=C(C)N(Cc2ccccc2)C2=C(C(C)=O)C(c3ccccc3)[C@@](O)(C(=O)OC)C(=O)N2C1c1ccccc1 (some centres not stated)	–[13.5 µM]	·	·	·	·
Cc1cccc(S(=O)(=O)Nc2cccc(-c3cn4ccsc4n3)c2)c1	10µM	?	–	–	–
CC(=O)c1cc2c(cc1NC(=O)CN1CCN(c3cccc(C(F)(F)F)c3)CC1)OCO2	–	-100	?	–	–
CCOC(=O)c1c(NC(=O)CC)sc(C(C)=O)c1C	14µM	–	–	–	?
COC(=O)c1cc(C#N)c(NCc2ccc(Cl)cc2Cl)nc1C	–	–	–	8.9µM	?
O=C(CSc1nnc(-c2c[nH]c3ccccc23)o1)N1CCCCC1	?	–	–	–	28µM
O=C(Nc1ccccc1)c1cc(Cl)nc2ccccc12	–	-100	·	–	–
O=C(CCNc1ccc(Cc2ccncc2)cc1)c1ccc([N+](=O)[O-])cc1	0.11µM	·	·	–	·
COc1ccc(NC(=O)c2ccccc2F)cc1Cl	–	–	–	–	?
CCc1nc(NCCCN2CCOCC2)c2oc3ccccc3c2n1	–	–	–	–	–
Cc1ccc(CCCC(=O)O)cc1C	–[13.5 µM]	·	·	–	–
Cn1c(=O)c2c(nc(SCC(=O)c3ccccc3F)n2C)n(C)c1=O	18µM	·	·	–	·
O=C(NC1CCCCC1)c1ccc(NS(=O)(=O)c2cccc3cccnc23)cc1	7.9µM	·	·	–	·
CC1CC1C(=O)OCC(=O)NCc1ccccc1Cl (configuration not stated)	?	–	–	–	–
O=C(Nc1ccccc1F)c1ccc(COc2ccc(Cl)cc2Cl)o1	28µM	–	?	–	–
COc1ccc(CC(=O)Nc2cccc(-c3ccc4nnc(C)n4n3)c2)cc1OC	–	·	·	–	·
O=[N+]([O-])C(/C=C(\Cl)[N+](=O)[O-])=C(N1CCCCC1)N1CCCCC1	14µM	·	·	–	·
CC(C)NC(=S)NC(=O)c1ccc(Cl)cc1Cl	?	–	·	–	–
SMILES	ALDH1A1 inh	PNC assembly inh	IMPase cell inh	IMPase Li inh	HPGD block
CC(C)(C)C(=O)Nc1cc(C(F)(F)F)ccc1N1CCOCC1	–	–	–	–	–
CCOC(=O)/C(C#N)=C\C1=C(N2CCCC2)CC(C)(C)OC1	14.1µM	–	–	–	–
COc1ccc(/C=C2/C(=O)N(CC3CCCO3)C(=S)N2C)c(OC)c1 (configuration not stated)	12.6µM	–	–	–	–
Cc1cc(C(=O)COC(=O)CC2Sc3ccccc3NC2=O)c(C)n1-c1ccc(Br)cc1 (configuration not stated)	12µM	?	·	–	–
N#CC1=C(N)C2=CCCC[C@H]2[C@H](c2ccc(Br)cc2)C1(C#N)C#N	13µM	–	–	–	–
COc1ccc2c(C)cc(=S)[nH]c2c1	32µM	·	·	?	·
CC(C)Cn1c(N)c(C(=O)COC(=O)c2ccccc2F)c(=O)n(C)c1=O	–	·	·	–	·
O=C(c1ccccc1)c1sc(N2CCCCCC2)nc1-c1ccccc1	?	–	–	–	–
CN(C)/C=N/C1=C(C#N)C(c2cccs2)c2ccc3ccccc3c2O1 (configuration not stated)	0.32µM	·	·	–	·
CCCCc1ccc(C(=O)N/C(=C\c2ccc(C)cc2)C(=O)NC2CCCCC2)cc1	·	·	–	·	·
COc1cc(/C=C/C(=O)N2CCCCC2=O)cc(OC)c1OC	?	·	–	–	–
Cn1c(-c2ccc(C(C)(C)C)cc2)n[nH]c1=S	32µM	–	–	–	?
O=C(NNC(=O)c1ccccc1Br)c1ccc(SCC2CCCO2)c([N+](=O)[O-])c1 (configuration not stated)	–	–	–	–	–
